Data as given in PubChem BioAssay (NCATS).
Records with an inconclusive call do not appear. Unmarked numbers belong to inactive results. Calls come from the whole dose curve; as a rule, active = well fitted inhibition curve with a large enough effect; inconclusive = small, poorly fitted or top-dose-only effect; inactive = flat fitted curve, though single readings scatter.

What follows are compounds tested against Aldehyde dehydrogenase, mitochondrial (Homo sapiens) (UniProt P05091) (assay: qHTS for Inhibitors of the Aldehyde Dehydrogenase Family (ALDH2) Primary screen (AID 2061308;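 note: plate controls were vehicle for no effect and reference inhibitor for full effect; nearly all actives have a fitted effect of over 55% in size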)). Conditions: ALDH2 enzyme inhibition qHTS, 1536-well; series mostly up to 56 µM; activity change, negative = inhibition: at the top concentration.

In order of falling “activity change, negative = inhibition” value:
1. CCN1CCN(c2ccc(Nc3ccc(-c4ccc(C(N)=O)cc4)n4ncnc34)cc2)CC1  9.77%
2. Cc1ccc(-c2cnc(N3CCC(C(N)=O)CC3)s2)cc1  2.39%
3. O=C(Nc1ccccc1Cl)c1cnc2ccc(C3CCNCC3)cn12  -12.7%
4. COc1ccc(O)c(C2Nc3ccccc3C(=O)N2Cc2ccccc2)c1 (centres undefined)  -23.4%
